Bioassay records (PubChem)
Many of the other results were omitted from the sample, so hits are more common in it than they were.
IL-1B inflam inh: inflammasome signaling inhibition, IL-1 beta readout | THP-1 LPS/ATP IL-1B secretion, AlphaLISA, 16 h; stronger effect = lower value | hit rate 4.7% among 360,000 | activity change, % at 57.5 µM; in the data active = activity change below about -50%; inconclusive = mostly about -30% to -49%
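Secreted IL-1B measured by AlphaLISA bead assay after 16 h compound exposure of THP-1 cells; compounds (final up to 57.5 uM) added 1 h before LPS (250 ng/mL) and ATP (1.25 mM) stimulation; lower signal means less secretion.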
12-LOX inh: inhibitors of human 12S-lipoxygenase ALOX12; hit rate 1.1% among 580,000; P18054; purified 12hLO, xylenol orange hydroperoxide absorbance; Potency, µM (highest dose often 108 µM), most hits filed as inhibitors
Target sequence (P18054 whole entry, looked up): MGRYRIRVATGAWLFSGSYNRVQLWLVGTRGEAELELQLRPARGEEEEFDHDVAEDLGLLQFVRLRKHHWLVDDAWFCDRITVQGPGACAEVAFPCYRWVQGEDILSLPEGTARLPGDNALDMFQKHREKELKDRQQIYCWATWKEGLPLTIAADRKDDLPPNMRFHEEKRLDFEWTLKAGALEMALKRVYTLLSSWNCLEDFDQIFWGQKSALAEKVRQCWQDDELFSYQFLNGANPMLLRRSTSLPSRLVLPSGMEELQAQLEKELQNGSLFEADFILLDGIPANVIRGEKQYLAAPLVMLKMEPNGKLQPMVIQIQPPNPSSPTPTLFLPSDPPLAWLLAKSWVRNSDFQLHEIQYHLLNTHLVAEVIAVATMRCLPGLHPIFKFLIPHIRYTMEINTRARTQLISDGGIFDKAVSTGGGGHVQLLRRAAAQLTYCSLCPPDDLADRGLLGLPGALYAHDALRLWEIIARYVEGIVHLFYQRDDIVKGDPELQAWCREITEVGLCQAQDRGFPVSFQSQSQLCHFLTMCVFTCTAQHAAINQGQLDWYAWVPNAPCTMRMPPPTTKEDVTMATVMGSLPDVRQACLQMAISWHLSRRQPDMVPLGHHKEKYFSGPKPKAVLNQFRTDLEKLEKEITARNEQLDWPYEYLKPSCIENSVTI
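Hydroperoxide product was detected by ferrous iron/xylenol orange as the 573 to 405 nm absorbance ratio. Arachidonic acid at 40 uM (final) was turned over for 30 min at room temperature by 150 nM human 12hLO, pH 7.0 Hepes buffer, after 15 min compound preincubation.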
DT40 TDP1 no CPT: qHTS for Inhibitors of human tyrosyl-DNA phosphodiesterase 1 (TDP1): qHTS in cells in absence of CPT. DT40 Tdp1-/- hTDP1 cells, no CPT, ATP luminescence, 48 h. Potency, µM (doses to about 46.2 µM), most hits filed as inhibitors. hit rate 15% among 420,000. AID 686978, 2013; also: nearly all actives have a fitted effect of over 55% in size
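DT40 Tdp1-/-;hTDP1 cells, no CPT (DMSO vehicle only), 400 cells/well; compounds pin-transferred; ≥48 hr, 37 °C; CellTiter-Glo 30 min RT dark, luminescence read.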
HT1080NT lethal: kills 2HG-producing HT-1080-NT fibrosarcoma cells; HT-1080-NT fibrosarcoma viability, CellTiter-Glo ATP luminescence, 48 h; Potency, µM (series often up to 46.1 µM), hits mostly cytotoxic; hit rate 1.6% among 360,000;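 also: NT is the 2HG producing partner of a matched IDH1 knockdown line; nearly all actives have a fitted effect of over 55% in size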
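HT-1080-NT fibrosarcoma cells (2HG-overproducing), 750 cells/well in RPMI with 5% FBS, dosed after 2 h and incubated 48 h at 37C. CellTiter-Glo luminescence normalized to DMSO and no-cell wells; concentration-response curves fitted and classed.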
HT1080 IDH1KD tx: kills HT-1080 cells with IDH1 knockdown | hit rate 2% among 360,000 | AID 686971 | Potency, µM (titrated, usually from 46.1 µM), actives largely listed as cytotoxic | HT-1080 IDH1 knockdown viability, ATP luminescence, 48 h
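After a 2 h attachment period, IDH1KD HT-1080 cells took pin-transferred compound for 48 h at 37 °C; ATP-based luminescence after 10 min room-temperature reagent incubation reported viability.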
TDP1 cell CPT: growth inhibition of DT40 Tdp1-/-;hTDP1 cells with camptothecin (screen for TDP1 inhibitors); Potency, µM (series often up to 46.2 µM), usual class: inhibitors; chicken DT40 Tdp1-/-;hTDP1 cells + 20 nM CPT, ATP luminescence, 48 h; hit rate 12% among 420,000; also: nearly all actives have a fitted effect of over 55% in size
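Cell growth measured by CellTiter-Glo luminescence after a minimum 48 h, 37 C compound exposure with 20 nM CPT in Tdp1-knockout DT40 cells stably expressing hTDP1, seeded 400/well; qHTS titration format.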
Each line names hits and unclear results; the compound was inactive in the other large screens. Unless noted, calls follow the shape of the dose curve; as a rule, active = well fitted curve in the direction sought with a large enough effect; inconclusive = small, poorly fitted or top-dose-only effect, or another doubt; inactive = no such curve, though single readings can be large; an effect the other way counts as inactive or inconclusive.

CCc1ccccc1N1C(=O)N(Cc2cc(=O)n3ccccc3n2)c2ccccc2S1(=O)=O	DT40 TDP1 no CPT 18µM, TDP1 cell CPT 23µM (no result: IL-1B inflam inh, HT1080NT lethal, HT1080 IDH1KD tx)
COCCNC(=O)c1cccc(OC2CCN(Cc3cccc(SC)c3)CC2)c1	IL-1B inflam inh inconclusive, DT40 TDP1 no CPT 16µM, TDP1 cell CPT inconclusive
Cc1ccc(C(=O)N2CCC3(CC2)c2[nH]c4ccccc4c2CCN3C)cn1	none (no result: IL-1B inflam inh, DT40 TDP1 no CPT, HT1080NT lethal, HT1080 IDH1KD tx, TDP1 cell CPT)
Clc1c2ccccc2c(/C=N/N2CCCCC2)c2ccccc12	none (no result: IL-1B inflam inh, DT40 TDP1 no CPT, HT1080NT lethal, HT1080 IDH1KD tx, TDP1 cell CPT)
NC(=O)c1ccsc1NC(=O)COC(=O)c1ccccc1F	none
CC(O)(c1ccc(F)c(F)c1)c1nc(-c2ccc(Cl)cc2)cs1 (stereo not drawn)	12-LOX inh inconclusive, DT40 TDP1 no CPT inconclusive, HT1080NT lethal inconclusive, HT1080 IDH1KD tx 23µM, TDP1 cell CPT inconclusive
CCOc1ccc(/C=C/C2=Cc3c(sc(NC(=O)CSc4n[nH]c(N)n4)c3C#N)C(C)(C)C2)cc1	IL-1B inflam inh -93, 12-LOX inh inconclusive, DT40 TDP1 no CPT 15µM, HT1080NT lethal inconclusive, HT1080 IDH1KD tx inconclusive, TDP1 cell CPT 13µM
CC(C)n1cc(/C=C2/NC(=O)N(c3cccc(Cl)c3)C2=O)c2ccccc21	DT40 TDP1 no CPT inconclusive, HT1080 IDH1KD tx inconclusive, TDP1 cell CPT 26µM
Clc1ccc2c(ccc[n+]2CCC2CCCCC2)c1	DT40 TDP1 no CPT 8.91µM, TDP1 cell CPT 10µM (no result: IL-1B inflam inh, 12-LOX inh, HT1080NT lethal, HT1080 IDH1KD tx)
COc1ccc(-n2cc(C(=O)NCCc3cc(OC)ccc3OC)c3ccccc3c2=O)cc1	DT40 TDP1 no CPT 21µM, TDP1 cell CPT 16µM (no result: IL-1B inflam inh, HT1080NT lethal, HT1080 IDH1KD tx)
COc1ccc(Nc2ccccc2N)cc1	IL-1B inflam inh -50.4, 12-LOX inh inconclusive, DT40 TDP1 no CPT 20.6µM, HT1080 IDH1KD tx inconclusive, TDP1 cell CPT inconclusive
Cc1cc(C(=O)N/N=C/c2ccc3c(c2)OCO3)c(C)o1	DT40 TDP1 no CPT inconclusive, HT1080 IDH1KD tx inconclusive
COc1ccccc1CNc1nc(NCc2ccccc2F)c2sccc2n1	IL-1B inflam inh -83, DT40 TDP1 no CPT 4.1µM, HT1080NT lethal 23µM, HT1080 IDH1KD tx 21µM, TDP1 cell CPT 2.9µM (no result: 12-LOX inh)
CC(C)(C)c1ccc(CC(=O)N2CCC2(C)C(=O)NS(=O)(=O)c2ccc(F)cc2F)cc1 (stereo not drawn)	IL-1B inflam inh -51, 12-LOX inh inconclusive
NC1CCOCC1	none (no result: IL-1B inflam inh, DT40 TDP1 no CPT, HT1080NT lethal, HT1080 IDH1KD tx, TDP1 cell CPT)
COc1ccc(N(Cc2cc(CN3CCOCC3)cs2)S(=O)(=O)c2ccc(F)cc2)cc1	none (no result: IL-1B inflam inh, DT40 TDP1 no CPT, HT1080NT lethal, HT1080 IDH1KD tx, TDP1 cell CPT)
COc1cccc(C(=O)CSc2nnc(COc3cccc4cccnc34)o2)c1	DT40 TDP1 no CPT 4.11µM, HT1080NT lethal inconclusive, HT1080 IDH1KD tx inconclusive, TDP1 cell CPT 3.66µM
O=C1NC(=S)SC1=Cc1ccccc1Br	12-LOX inh inconclusive, DT40 TDP1 no CPT inconclusive, HT1080NT lethal inconclusive, HT1080 IDH1KD tx inconclusive, TDP1 cell CPT inconclusive
COc1ccc(NC(=O)Cn2nnc(C(=O)NCCc3ccccc3)c2N)c(OC)c1	HT1080NT lethal inconclusive
Cc1cc(C2=NNC(=NCCc3ccccc3)SC2)c(C)n1-c1c(C)n(C)n(-c2ccccc2)c1=O	12-LOX inh inconclusive
CCC(CC)C(=O)NC[C@@H]1C=C(C)[C@H](Cc2nc3c(C)cccc3[nH]2)C[C@H]1C(C)C	none (no result: IL-1B inflam inh, DT40 TDP1 no CPT, HT1080NT lethal, HT1080 IDH1KD tx, TDP1 cell CPT)
CCOC(=O)COc1ccccc1/C=C1\NC(=O)NC1=O	IL-1B inflam inh -91
CC(/C=C/c1ccccc1F)=N\NC(=O)c1ccc(Cl)cc1	DT40 TDP1 no CPT 14.6µM, HT1080NT lethal 4.61µM, HT1080 IDH1KD tx 7.31µM, TDP1 cell CPT 14.6µM
Cc1ccc(C(=O)C2CCN(CCC#N)CC2)c(C)c1	none (no result: IL-1B inflam inh, DT40 TDP1 no CPT, HT1080NT lethal, HT1080 IDH1KD tx, TDP1 cell CPT)
COc1ccc2[nH]cc(CCNc3ncncc3-c3ccccc3C)c2c1	DT40 TDP1 no CPT inconclusive, TDP1 cell CPT inconclusive (no result: IL-1B inflam inh, HT1080NT lethal, HT1080 IDH1KD tx)
CCOc1ccc(N2Cc3ccccc3C2)cc1	DT40 TDP1 no CPT inconclusive
CC(C)c1ccc(NC(=O)c2ccc(F)c(S(=O)(=O)N3CCN(c4ccccc4F)CC3)c2)cc1	DT40 TDP1 no CPT inconclusive (no result: IL-1B inflam inh, HT1080NT lethal, HT1080 IDH1KD tx)
Cc1ccc(Oc2nnc(-c3cccs3)c3ccccc23)cc1C	DT40 TDP1 no CPT inconclusive, HT1080NT lethal inconclusive, HT1080 IDH1KD tx inconclusive, TDP1 cell CPT 18µM
